# Measurements taken from ChEMBL document CHEMBL4513141, “CO-ADD screening of NIH (USA) - Clinical Collection” (2021).
# Measured potencies and affinities stand elsewhere.
# Test system: Klebsiella pneumoniae
# Details: Concentration 20 uM; ASSAY_TEST Inhibition of Bacterial Growth; detection method Absorption (OD600); MEDIA CAMHB; plate type 384well; NBS; CORNING #3640; time 18 hr
row,SMILES,Inhibition [%]
1,Cc1ccc(-c2cc(C(F)(F)F)nn2-c2ccc(S(N)(=O)=O)cc2)cc1 [CELECOXIB],10.55
2,CCCNC(C)C(=O)Nc1ccccc1C.Cl (centres undefined) [PRILOCAINE HYDROCHLORIDE],10.6
3,Cc1ccc(S(=O)(=O)NC(=O)NN2CCCCCC2)cc1 [TOLAZAMIDE],-1.58
4,CC(C)(C)NCC(O)c1ccc(O)c(CO)c1.CC(C)(C)NCC(O)c1ccc(O)c(CO)c1.O=S(=O)(O)O (centres undefined) [ALBUTEROL SULFATE],17.78
5,Cl.Clc1ccc2nsnc2c1NC1=NCCN1 [TIZANIDINE HYDROCHLORIDE],10.36
6,COc1ccc(Cl)cc1C(=O)NCCc1ccc(S(=O)(=O)NC(=O)NC2CCCCC2)cc1 [GLYBURIDE],8.21

# Test system: Candida albicans
# Details: 20 µM
row,SMILES,Inhibition [%]
1,CC(C)[N+](C)(CCOC(=O)C1c2ccccc2Oc2ccccc21)C(C)C.[Br-] [PROPANTHELINE BROMIDE],2.52
2,CCC(C)(C)C(=O)O[C@H]1C[C@@H](C)C=C2C=C[C@H](C)[C@H](CC[C@@H]3C[C@@H](O)CC(=O)O3)[C@H]21 [SIMVASTATIN],14.8
3,Cc1nccn1CC1CCc2c(c3ccccc3n2C)C1=O (centres undefined) [ONDANSETRON],4.72
4,COC(=O)C1=C(C)NC(C)=C(C(=O)OC(C)C)C1c1cccc2nonc12 (centres undefined) [ISRADIPINE],4.43
5,Nc1ccn([C@H]2CC[C@@H](CO)O2)c(=O)n1 [ZALCITABINE],0.46
6,Nc1ncnc2c1ncn2[C@@H]1O[C@H](CO)[C@@H](O)[C@@H]1O [VIDARABINE],4.29
7,COc1ccccc1OCC(O)COC(N)=O (centres undefined) [METHOCARBAMOL],3.99
8,CN1CCCC(n2nc(Cc3ccc(Cl)cc3)c3ccccc3c2=O)CC1.Cl (centres undefined) [AZELASTINE HYDROCHLORIDE],4.45
9,CCCc1cc(=O)[nH]c(=S)[nH]1 [PROPYLTHIOURACIL],3.22
10,O=C1c2c(O)cc(O)cc2O[C@H](c2ccc(O)c(O)c2)[C@@H]1O,3.45
11,CCOC(=O)C1(CCCCCCOc2ccc(Cl)cc2)CO1 (stereo not drawn) [rac-ETOMOXIR],1.76
12,CCCC(=O)Nc1ccc(OCC(O)CNC(C)C)c(C(C)=O)c1.Cl (centres undefined) [ACEBUTOLOL HYDROCHLORIDE],1.82
13,CN[C@@H]1[C@H](O)[C@H](NC)[C@H]2O[C@@]3(O)C(=O)C[C@@H](C)O[C@H]3O[C@@H]2[C@H]1O.Cl.Cl.Cl.O.O.O,2.22
14,CC1(C)O[C@@H]2C[C@H]3[C@@H]4C[C@H](F)C5=CC(=O)C=C[C@]5(C)[C@@]4(F)[C@@H](O)C[C@]3(C)[C@]2(C(=O)CO)O1 [FLUOCINOLONE ACETONIDE],5.45
15,COc1ccc(-c2oc3c(CC=C(C)C)c(O[C@@H]4O[C@H](CO)[C@@H](O)[C@H](O)[C@H]4O)cc(O)c3c(=O)c2O[C@@H]2O[C@@H](C)[C@H](O)[C@@H](O)[C@H]2O)cc1 [ICARIIN],4.36
16,CNCC[C@@H](Oc1ccccc1C)c1ccccc1.Cl [ATOMOXETINE HYDROCHLORIDE],3.59
17,CC(CCCCC(=O)Nc1ccc(C(F)(F)F)cc1)NCCc1c[nH]cn1.O=C(O)/C=C\C(=O)O.O=C(O)/C=C\C(=O)O (centres undefined),2.76
18,CN(C)CCCN1c2ccccc2CCc2ccccc21.Cl [IMIPRAMINE HYDROCHLORIDE],0.7
19,CCCc1nc(C)c2c(O)nc(-c3cc(S(=O)(=O)N4CCN(CC)CC4)ccc3OCC)nn12.O=C(O)CC(O)(CC(=O)O)C(=O)O,4.67
20,NS(=O)(=O)c1cc2c(cc1Cl)NCNS2(=O)=O [HYDROCHLOROTHIAZIDE],2.05
21,O=c1c(-c2ccccc2)c1-c1ccccc1 [DIPHENCYPRONE],5.88
22,Nc1nc(O)c2ncn(CCC(CO)CO)c2n1 [PENCICLOVIR],0.56
23,Cc1cccc(Nc2ccccc2C(=O)O)c1C [MEFENAMIC ACID],7.85
24,O=C(CCCN1CC=C(n2c(=O)[nH]c3ccccc32)CC1)c1ccc(F)cc1 [DROPERIDOL],4.22
25,O=C(O)COCCN1CCN(C(c2ccccc2)c2ccc(Cl)cc2)CC1 (centres undefined) [CETIRIZINE],3.71
26,CC1(C)C[C@@H]1C(=O)N/C(=C\CCCCSC[C@H](N)C(=O)O)C(=O)[O-].[Na+] [CILASTATIN SODIUM],5.18
27,CCC(CO)NCCNC(CC)CO (centres undefined),2.36
28,NC(Cc1cc(I)c(Oc2ccc(O)c(I)c2)c(I)c1)C(=O)O (centres undefined) [RATHYRONINE],2.19
